Paper PMC4336329 (PLoS ONE, 2015)
The whole screen tested about 310,000 compounds, of which about 14,000 (4.5%) showed an effect of 50% or more. The effect is printed as a negative number. Shown is part of a subset that was picked to be rich in strong results.

target: human ether-à-go-go-related gene (hERG) potassium channel (human, UniProt Q12809); test: primary screen, population patch clamp on CHO cells stably expressing hERG; higher = less effect of the substance
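Also: peak tail current of the secondary pulse compared with the same well before compound.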

Sequence of human ether-à-go-go-related gene (hERG) potassium channel (Q12809 whole entry, looked up): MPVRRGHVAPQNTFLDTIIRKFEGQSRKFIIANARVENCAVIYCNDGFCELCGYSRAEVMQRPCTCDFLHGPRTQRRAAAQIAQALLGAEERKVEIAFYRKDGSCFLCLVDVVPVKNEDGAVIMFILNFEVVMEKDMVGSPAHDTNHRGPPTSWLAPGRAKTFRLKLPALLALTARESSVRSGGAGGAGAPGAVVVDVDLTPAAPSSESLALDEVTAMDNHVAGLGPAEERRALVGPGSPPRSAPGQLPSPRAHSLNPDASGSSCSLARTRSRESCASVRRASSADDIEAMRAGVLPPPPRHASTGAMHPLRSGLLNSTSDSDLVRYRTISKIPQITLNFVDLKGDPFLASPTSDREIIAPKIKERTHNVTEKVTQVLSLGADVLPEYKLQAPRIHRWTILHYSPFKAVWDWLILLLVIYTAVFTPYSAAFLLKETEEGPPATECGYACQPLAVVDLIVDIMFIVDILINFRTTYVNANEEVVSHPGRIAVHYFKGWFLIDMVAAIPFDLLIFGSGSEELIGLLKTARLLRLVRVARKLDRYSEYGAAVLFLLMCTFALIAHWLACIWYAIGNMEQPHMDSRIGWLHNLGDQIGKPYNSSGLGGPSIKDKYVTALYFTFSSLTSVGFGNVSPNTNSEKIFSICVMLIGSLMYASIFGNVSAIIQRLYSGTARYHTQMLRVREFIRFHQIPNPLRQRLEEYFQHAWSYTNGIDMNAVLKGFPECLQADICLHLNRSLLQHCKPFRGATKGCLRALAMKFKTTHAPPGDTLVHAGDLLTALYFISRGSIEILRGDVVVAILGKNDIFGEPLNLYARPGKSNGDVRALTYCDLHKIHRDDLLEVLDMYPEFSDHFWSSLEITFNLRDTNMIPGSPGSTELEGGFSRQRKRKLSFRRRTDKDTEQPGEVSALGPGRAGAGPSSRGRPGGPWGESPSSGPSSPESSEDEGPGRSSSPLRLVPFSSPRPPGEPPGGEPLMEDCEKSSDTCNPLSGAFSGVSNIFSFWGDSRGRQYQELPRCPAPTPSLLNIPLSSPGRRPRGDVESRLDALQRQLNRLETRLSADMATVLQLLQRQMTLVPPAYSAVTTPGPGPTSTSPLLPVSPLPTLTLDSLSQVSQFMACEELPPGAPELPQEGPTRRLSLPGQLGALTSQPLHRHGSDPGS

| Compound | hERG current change (%, negative = inhibition) at 10uM [%] |
| --- | --- |
| COCCNc1nnc(SCC(=O)Nc2cc(-c3ccccc3)nn2-c2ccccc2)s1 | -50.9 |
| Cc1cc(C)cc(NC(=O)N2CCN(C/C=C/c3ccccc3)CC2)c1 | -69 |
| CN(C)CCNC(=O)c1cc(Sc2ccc(F)cc2)nc2ccccc12 | -72.5 |
| CC1CCCCN1C(=S)Nc1ccc(OC(F)F)cc1 (centres unmarked) | -40.1 |
| COc1ccccc1NC(=O)Nc1nc(CC(=O)Nc2ccc(F)cc2)cs1 | -1.25 |
| O=C(CCN1CCN(c2ccccc2F)CC1)Nc1ccc(F)cc1 | -18.3 |
| CC(C)Oc1cccc(C(=O)C2CCCN(C(=O)c3ccoc3)C2)c1 (centres unmarked) | -14.7 |
| O=C(C[n+]1cc(-c2ccccc2)n2c1CCC2)Nc1nc(-c2ccc(F)cc2)cs1.[Cl-] | -20.3 |
| Cc1csc(NC(=O)c2ccccc2)n1 | 16.8 |
| O=C1CCCN1CC(O)CS(=O)(=O)c1ccc(Cl)cc1 (centres unmarked) | 16.7 |
| O=C(NCCCN1CCCC1)c1cc2c(Cl)nc3ccccc3c2s1 | -13.9 |
| CC1(C)CC(=O)C=C(N2CCNCC2)C1 | 14.9 |
| COc1ccc2sc(N(CCCN(C)C)C(=O)c3ccc(C(=O)c4ccccc4)cc3)nc2c1.Cl | -77.3 |
| CCCC[C@@H]1CNC(=S)N1CCC12CC3CC(CC(C3)C1)C2 | 18.9 |
| COc1ccc(CNC(c2ccccc2)c2ccc(Cl)cc2)cc1 (centres unmarked) | 6.38 |
| CN1CCN(c2nc(-c3ccc(Cl)c(Cl)c3)nc3ccccc23)CC1 | 6.63 |
| COc1ccc(-c2cc(=Nc3ccc(C)cc3)c3ccccc3o2)cc1 | 5.87 |
| CCOC(=O)c1c(-c2ccccc2)csc1NC(=O)CSc1ccccc1 | -4.13 |
| COc1ccc(OC(C)C(=O)NCC2CCCO2)cc1 (centres unmarked) | 18.5 |
| COc1ccc(/C=C(/NC(=O)c2ccccc2)C(=O)N2CCCCC2)cc1 | -1.39 |

| Compound | hERG current change (%, negative = inhibition) at 10uM [%] |
| --- | --- |
| c1ccc(CNc2nc(-c3ccccc3)nc3ccccc23)cc1 | 4.15 |
| CC1(C)CC(C)(c2ccc(O)cc2O)N(c2cccc(Cl)c2)C(=S)N1 (centres unmarked) | 2.04 |
| CC(C)(CC(=O)O)CC(=O)N1CCN(c2nc3ccc(Cl)cc3s2)CC1 | 14.2 |
| Cc1ccc(C(=O)N/C(=C\c2ccc(-c3cccc([N+](=O)[O-])c3)o2)C(=O)NCCCN2CCOCC2)cc1 | -74.9 |
| CCc1ccc(NC(=O)N(Cc2cccnc2)Cc2ccco2)cc1 | -53.1 |
| COC(=O)c1cc(Cl)nc2ccccc12 | -7.89 |
| COc1cccc(COCC(O)CN2CCC(C(N)=O)CC2)c1 (centres unmarked) | 12.3 |
| Cc1ccc(Cl)cc1NS(=O)(=O)c1ccc2oc(=O)ccc2c1 | -25.7 |
| CCOC(=O)N1CCN(C(=O)C2CCN(Cc3cccc(OCc4ccccc4)c3)CC2)CC1.O=C(O)C(=O)O | -58.4 |
| CC1CCCCC1NC(=O)CCN1C(=O)C2C3C=CC(C3)C2C1=O (centres unmarked) | 13 |
| C=CCn1c(NC(=O)c2ccc(Br)o2)c(C(=O)OCC)sc1=S | 37 |
| CCn1c(SCC(=O)NCc2ccc3c(c2)OCO3)nnc1-c1ccco1 | -5.03 |
| Cc1cc(C(=O)OCC(=O)NC2CCCCC2)c(C)o1 | 9.12 |
| COc1cccc(CC(=O)NCC2(N3CCCCC3)CCCCC2)c1 | 25 |
| CCN1CCN(C(c2ccc(F)cc2)c2nnnn2Cc2cccs2)CC1 (centres unmarked) | -59.4 |
| O=C(NCC1CCCO1)c1onc(CSc2ccc(F)c(F)c2)c1C(=O)O (centres unmarked) | 1.63 |
| COc1ccc(OCC(=O)Nc2ccc3c(c2)nc(CCN2CCOCC2)n3C)cc1 | -41 |
| COc1ccc2[nH]cc(CCNC(=O)C3CC(=O)N(c4ccc(Cl)cc4)C3)c2c1 (centres unmarked) | -10.4 |
| COc1cccc(N2CC(C(=O)Oc3ccc4ccccc4c3)CC2=O)c1 (centres unmarked) | -7.91 |
| CSC1=N/C(=C\c2ccc3c(c2)OCO3)C(=O)S1 | 12.3 |

| Compound | hERG current change (%, negative = inhibition) at 10uM [%] |
| --- | --- |
| O=C(CN1CCCC1)Nc1ccccc1C(=O)c1ccccc1 | -2.59 |
| CC1(C)CC(NC(=O)COc2cc3oc(=O)c4c(c3cc2Cl)CCC4)CC(C)(C)N1 | 11.2 |
| CCn1nc(C)c(CN2CCC(n3nccc3NC(=O)Cc3ccccc3)CC2)c1C | 6.57 |
| CCCCNC(=O)N1CCCC(N(C)CCc2ccc(OC)c(OC)c2)C1 (centres unmarked) | -67.8 |
| Cc1ccc2c(CN3CCN(Cc4ccccc4)CC3)cc(=O)oc2c1 | -78.9 |
| Cc1nc(C(=O)NNC(=O)Nc2ccc(Cl)cc2)cs1 | -0.711 |
| O=C(COC(=O)C1(c2ccc(F)cc2)CCCC1)NC1CC1 | 0.676 |
| CCN(CC(=O)Nc1ccc(NC(C)=O)cc1)C(=O)C1CCCN(C(=O)c2ccc(Cl)cc2)C1 (centres unmarked) | -3.75 |
| C=CCC(CC=C)(C(=O)O)c1ccccc1 | -8.46 |
| CC1CCCC(NC(=O)COC(=O)c2ccc(N(C)C)cc2)C1C (centres unmarked) | -1.77 |
| COc1ccccc1NC(=S)NCC1CCCO1 (centres unmarked) | 8.94 |
| Cc1cccn2c(=O)c3cc(C(=O)N4COCC4(C)C)sc3nc12 | 0.269 |
| CCOc1ccccc1CN(CCc1ccc2c(c1)OCO2)Cc1ccccn1 | -64.4 |
| O=C(c1ccccc1)c1ccc(OCC(O)CN2CCN(Cc3ccccc3)CC2)cc1 (centres unmarked) | -73.4 |
| CCOC(=O)c1ccc(NC(=O)C2CCCN(S(=O)(=O)c3ccc(F)cc3)C2)cc1 (centres unmarked) | -15.1 |
| CCCc1cc(=O)oc2c(C)c(OCC(=O)NC3CCN(Cc4ccccc4)CC3)ccc12 | -51.4 |
| CCNc1nc(NC(C)C)nc(N(C#N)CCOc2ccccc2)n1 | -26 |
| CN1CCN(c2ccccc2NC(=O)COc2ccc(Cl)cc2)CC1 | -59.9 |
| O=C(N/N=C/c1ccco1)C1CC1c1ccccc1 (centres unmarked) | -4.18 |
